Compounds with a hit are over-represented: about 3.5% of the library has one in this group of screens.
mHTT-CaM PPI inh: mutant huntingtin-calmodulin interaction inhibitors – biochemical, AlphaScreen, primary screen; P42858; AlphaScreen His-mHTT/GST-CaM binding, luminescence; inhibition, % at 15 µM; 3.6% of 190,000 active; AID 1671202, 2021
Pf apPOL block: Pf-apPOL inhibitors, biochemical, fluorescence; Plasmodium falciparum apicoplast DNA polymerase (apPOL); 0.25% of 210,000 active; inhibition, % at 10 µM; Recombinant Pf-apPOL, molecular beacon fluorescence, 1.5 h; AID 1794808, 2022
Numbers stand for hits; i = inactive; nt = no result given; ! = not active in a repeat. Rule as the data show it: active = inhibition above about 50%; inactive = the rest.

SMILES | mHTT-CaM PPI inh | Pf apPOL block
O=C(O)COc1ccccc1O | 94! | i
O=C1[C@H](Cc2ccccc2)NC/C=C\C[C@H](c2ccco2)N1Cc1ccccc1 | 51 | i
Cc1ccc(-c2n[nH]c3c2CN(C(=O)NCc2ccco2)CC3)cc1 | 64.3 | i
CCOC(=O)c1ccc(OCC2c3cc(OC)c(OC)cc3CCN2C(=O)C(C)C)cc1 (centres undefined) | i | i
Cn1c(CN2CCN(C(=O)c3ccc(C(C)(C)C)cc3)CC2)nc2ccccc21 | i | i
Cc1cc(C)cc(S(=O)(=O)N2CCCC(C)(C(=O)NCc3ccc(F)cc3)C2)c1 (centres undefined) | 52 | i
COCC(=O)Nc1ccc(Nc2ccc(-n3cccn3)nn2)cc1 | 99 | i
COc1cccc(NC(=O)CC2Nc3ccccc3NC2=O)c1 (centres undefined) | i | i
CCOC(=O)C1=C(C)NC(C)=C(C(=O)OCC)C1c1ccc2c(c1)OCO2 | nt | i
O=C(CN1CCN(c2ccc(Cl)cc2)CC1)Nc1ccc(Cl)c(C(F)(F)F)c1 | 51 | i
CCOC(=O)Nc1nc2c(s1)CN(S(=O)(=O)N(C)C)CC2 | i | i
COc1ccc(OC)c(CNc2ccc(F)c(Cl)c2)c1 | i | i
CN(CC(=O)Nc1ccccc1C(N)=O)c1nc2c(Cl)cccc2s1 | i | i
Cc1sc2nc(SCC#N)[nH]c(=O)c2c1C | i | i
CCOc1ccccc1C1CC(c2ccc(I)cc2)Nc2ncnn21 (centres undefined) | 54 | i
COc1ccc(NC(=O)c2cc3c(CO)cnc(C)c3oc2=Nc2ccc(C)cc2)cc1 | i | i
O=C(O)c1ccc(NC(=O)c2cccc(F)c2)cc1 | i | i
Cc1c(C)n(CC(O)CNc2ccccc2)c2ccccc12 (centres undefined) | 54 | i
Cn1c(C(=O)N2CCN(c3ccc(F)cc3)CC2)cc2c1CCN(Cc1ccccc1)C2 | 84.8 | i
O=C(Nc1ccc(Oc2ccccc2)cc1)c1ccncc1 | i | i
COc1cc(/C=C2\SC(=N)N(c3ccc(F)cc3)C2=O)ccc1O | i | i
Cc1ccc(-n2nc(C)c3c2OC(N)=C(C#N)C3c2ccccc2[N+](=O)[O-])cc1 (centres undefined) | i | i
COc1cc2c(cc1OC)CN(CC(O)COCC13CC4CC(CC(C4)C1)C3)CC2 (centres undefined) | i | i
O=C(Nc1ccccc1F)c1cnc(-c2ccc(F)cc2)nc1-c1ccncc1 | i | 86
Cc1ccc2[nH]cc(CCN3CC(C(=O)Nc4nc5c(C)cccc5s4)CC3=O)c2c1 (centres undefined) | 81 | i
SMILES | mHTT-CaM PPI inh | Pf apPOL block
COc1ccccc1-n1c(SC)nc2c(c1=O)SCC2 | i | i
Cc1nn(C(=O)C(C)N2C(=O)c3ccccc3C2=O)c(C)c1Br (centres undefined) | i | i
COc1ccccc1NC(=O)CN(c1ccccc1C)S(=O)(=O)c1ccc(C)cc1 | i | i
O=C(NCc1ccc(F)cc1)N(Cc1ccsc1)Cc1ccco1 | i | i
CN(C)C1=NS(=O)(=O)c2ccccc21 | i | i
N#CC1=C(S)NC(O)(c2ccccc2)C([n+]2ccc3ccccc3c2)C1c1ccc(F)cc1 (centres undefined) | 75 | i
COc1cccc(CNC(=O)c2cc3cn(C4CC4)cc3s2)c1 | 57 | i
CCn1nccc1C(=O)N1CCC(n2c(-c3ccc(OC)cc3)nc3cccnc32)C1 (centres undefined) | i | i
Cc1ccc(CC(=O)N2CCCC2c2nc(-c3cccc(Cl)c3)no2)cc1 (centres undefined) | 60.6 | i
C[C@H]1[C@@H](c2ccccc2)Oc2c(Cl)cccc2S(=O)(=O)N1Cc1cccc(Cl)c1 | 59 | i
CC1CN(C)C(C)CC1NCc1ccccc1 (centres undefined) | i | i
CCN1CCN(CC(=O)N2N=C(c3ccccc3Cl)CC2c2cccn2C)CC1 (centres undefined) | 82.2 | i
Cc1cc2c(c(C)c1Cl)C(c1ccc3c(c1)OCO3)CC(O)(c1ccccc1)O2 (centres undefined) | 86 | i
N#CC1=C(N)Oc2n[nH]c(-c3ccccc3)c2C1c1ccc([N+](=O)[O-])cc1 (centres undefined) | i | i
Cn1c(-c2ccc(S(=O)(=O)O)o2)nc2ccccc21 | i | i
O=C1OC(c2cccc(Br)c2)=N/C1=C\c1cccc(F)c1 | i | i
Cc1ccc(NC(=O)N2CCCC2c2cc(C(C)C)on2)cc1 (centres undefined) | i | i
CC(=O)Nc1ccc(C)c(I)c1 | i | i
Cc1ccc(CCC(=O)Nc2ccc(SC(F)F)cc2)o1 | i | i
CC(=O)N1CCCc2ccc(NC(=O)c3ccc(F)cc3)cc21 | i | i
Cc1ccc(-c2ccc(CCC(=O)O)[nH]2)cc1 | i | i
Cc1ccc(S(=O)(=O)N2CCC(=O)N([C@H](COCc3cccc(C(F)(F)F)c3)Cc3ccccc3)CC2)cc1 | i | i
CC(=O)N1CCCC2(CC(c3cccc(N(C)C)c3)=CO2)C1 (centres undefined) | i | i
C#CCNC(=O)CCc1nnc(-c2ccc(C(F)(F)F)cc2)[nH]c1=O | i | i
Cc1c(C(=O)NCc2ccccn2)oc2ccc(S(=O)(=O)N3CCOCC3)cc12 | i | i
SMILES | mHTT-CaM PPI inh | Pf apPOL block
Cc1ccc(NC(=O)CCS(=O)(=O)c2ccc(Br)cc2)nc1 | i | i
COc1ccccc1C1=NN(C(=O)CN2CCCCC2)C(c2cc(C)ccc2C)C1 (centres undefined) | 100 | i
O=[N+]([O-])c1ccccc1N1CCCNCC1 | i | i
CC(C)C(=O)N1CCN(c2nc3c(s2)CC(C(=O)NCc2ccccc2)CC3)CC1 (centres undefined) | i | i
CCCC(=O)N1CCC(O)(c2ccccc2)C(N2CCCC2)C1 (centres undefined) | i | i
NS(=O)(=O)c1ccc(C(=O)Nc2ccc(Nc3ccc(-n4cccn4)nn3)cc2)cc1 | 95 | i
O=C(NCCC1CCN(C(=O)c2ccccc2)CC1)c1ccccc1F | i | i
COc1ccc(-c2nc3cccnc3n2C2CCN(C(=O)c3cccc(F)c3)C2)cc1 (centres undefined) | i | i
COc1ccc(OC)c(N=Cc2c(C)[nH]n(-c3ccccc3)c2=O)c1 | 67.0 | i
CS(=O)(=O)Nc1ccc(Cl)cc1Cl | i | nt
N#CCC(=O)c1ccc(Br)cc1 | i | i
COc1ccccc1CNC(=O)CSc1nc2nc(C)c(Cc3ccccc3)c(C)n2n1 | i | i
CN(CCNC(=O)CN1C(=O)/C(=C/c2ccccc2F)Sc2ccccc21)Cc1ccccc1 | 92 | i
CCOc1ccc(-c2[nH]nc3c2C(c2ccc(OCC(N)=O)c(OC)c2)C(C#N)=C(N)O3)cc1 (centres undefined) | i | i
CCOC(=O)C(=O)N1CCN(c2ncnc3c2nnn3C)CC1 | i | i
c1ccc(CNc2nc(-c3ccccc3)[n+](-c3ccccc3)s2)cc1 | 84 | i
O=C(Nc1nc(-c2cc([N+](=O)[O-])cs2)cs1)c1cc(-c2ccco2)on1 | i | i
O=C(Cc1ccccc1)Nc1cccc(NC(=O)Cc2ccccc2)n1 | i | 64.6
O=C(c1cc(F)ccc1F)N1CCC(n2nc(-c3ccsc3)ccc2=O)CC1 | 98 | i
O=C(CN1C(=O)/C(=C/c2ccccc2)Sc2ccccc21)NCc1ccccn1 | 72 | i
c1ccc(-c2noc(C3CCN(Cc4ccoc4)C3)n2)cc1 (centres undefined) | i | i

From PubChem BioAssay
